Shown are actives, neighbours in structure and some others; about 15% of the full set was active somewhere.
VP16 counter – counter-screen for ROR gamma inhibitors: Gal4-VP16 reporter. Drosophila S2 Gal4-VP16 UAS-luciferase, luminescence, 20 h. Potency, µM (series often up to 53.6 µM), actives largely listed as inhibitors. hit rate 3.5% among 310,000;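 further: Gal4-VP16 expression switched on by copper sulfate through the metallothionein promoter; nearly all actives have a fitted effect of over 50% in size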
DT40 TDP1 CPT – growth inhibition of DT40 Tdp1-/-;hTDP1 cells with camptothecin (screen for TDP1 inhibitors); chicken DT40 Tdp1-/-;hTDP1 cells + 20 nM CPT, ATP luminescence, 48 h; Potency, µM (doses to about 46.2 µM), most hits filed as inhibitors; hit rate 12% among 420,000; AID 686979; further: nearly all actives have a fitted effect of over 55% in size
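Cell growth measured by CellTiter-Glo luminescence after a minimum 48 h, 37 C compound exposure with 20 nM CPT in Tdp1-knockout DT40 cells stably expressing hTDP1, seeded 400/well; qHTS titration format.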
ELG1 DNA repair – blocks ELG1-dependent DNA repair in HEK293T cells; hit rate 2.3% among 330,000; HEK293T ELG1-luciferase reporter, luminescence, 16 h; DNA damage induced by 5-fluorouridine; Potency, µM (doses to about 46.1 µM), hits mostly inhibitors; further: nearly all actives have a fitted effect of over 55% in size
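5-Fluorouridine DNA damage + compound/DMSO, 2,000 cells/well, 16 h, 37 °C/5% CO2. ONE-Glo, 30 min RT, luminescence. Readout = decrease in reporter signal.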
12-LOX inh – blocks human arachidonate 12S-lipoxygenase; purified 12hLO, xylenol orange hydroperoxide absorbance; hit rate 1.1% among 580,000; Potency, µM (titrated, usually from 108 µM), most hits filed as inhibitors
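Purified human 12hLO (150 nM final) in 25 mM Hepes, 0.01% Triton X-100, pH 7.0 was preincubated 15 min at room temperature with compound. Then 40 uM arachidonic acid was added, 30 min. Hydroperoxide was read by Fe-XO absorbance ratio 573/405 nm.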
RORgamma inh – ROR gamma (mouse) transcription inhibition. Potency, µM (highest dose often 53.6 µM), hits mostly inhibitors. Drosophila S2 Gal4-RORgamma UAS-luciferase reporter, 20 h. hit rate 5.4% among 310,000; further: nearly all actives have a fitted effect of over 60% in size
Target sequence (P51450 whole entry, looked up, the tested form may be a part): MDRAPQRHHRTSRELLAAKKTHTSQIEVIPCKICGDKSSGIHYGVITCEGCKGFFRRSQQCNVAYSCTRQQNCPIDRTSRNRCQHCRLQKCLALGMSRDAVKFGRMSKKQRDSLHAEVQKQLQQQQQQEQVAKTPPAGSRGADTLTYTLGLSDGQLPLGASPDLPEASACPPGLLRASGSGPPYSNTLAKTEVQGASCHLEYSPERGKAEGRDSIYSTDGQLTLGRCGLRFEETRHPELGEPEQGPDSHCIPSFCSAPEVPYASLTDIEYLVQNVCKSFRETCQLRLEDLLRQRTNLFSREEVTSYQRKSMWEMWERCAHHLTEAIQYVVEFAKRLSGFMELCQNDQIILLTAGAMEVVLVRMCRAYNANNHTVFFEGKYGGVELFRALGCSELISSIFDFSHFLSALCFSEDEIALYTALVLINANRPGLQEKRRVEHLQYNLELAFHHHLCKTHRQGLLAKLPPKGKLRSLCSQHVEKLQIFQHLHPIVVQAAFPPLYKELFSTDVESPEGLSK
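Read-out: Photinus luciferase luminescence; inhibitors lower reporter signal. Insect Schneider cells with Gal4-ROR gamma fusion under metallothionein promoter, UAS reporter; 700 uM final copper sulfate induction, 20 hr, ambient temperature.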
TDP1 cell noCPT – qHTS for Inhibitors of human tyrosyl-DNA phosphodiesterase 1 (TDP1): qHTS in cells in absence of CPT; DT40 Tdp1-/- hTDP1 cells, no CPT, ATP luminescence, 48 h; Potency, µM (highest dose often 46.2 µM), most hits filed as inhibitors; hit rate 15% among 420,000; further: nearly all actives have a fitted effect of over 55% in size
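Growth of hTDP1-complemented DT40 Tdp1-knockout cells is measured by ATP luminescence after at least 48 hr compound exposure at 37 °C, with DMSO substituting for the 20 nM CPT used in the parallel screen.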
Hits are given with their value; . = inactive; ? = inconclusive; / = no result given; [ ] = remark or other dose. The call rests on the fitted dose curve; in most records, active means well fitted curve in the direction sought with a large enough effect; inconclusive means small, poorly fitted or top-dose-only effect, or another doubt; inactive means no such curve, though single readings can be large; an effect the other way counts as inactive or inconclusive.

SMILES	VP16 counter	DT40 TDP1 CPT	ELG1 DNA repair	12-LOX inh	RORgamma inh	TDP1 cell noCPT
Cc1ccc(NC(=O)c2ccc3c(c2)N(S(C)(=O)=O)CC3)c(C)c1	/	/	/	.	/	/
CN(C)C(=O)CN1CCN(C(=O)c2cc(-c3cccnc3)nc3ccccc23)CC1	/	/	/	.	/	/
O=C(NCCn1ccc2ccccc21)c1cccc([N+](=O)[O-])c1	.	29µM	?	?	.	23µM
O=C(O)C(c1ccccc1)N1C(=O)/C(=C\c2ccc(-c3ccc(Br)cc3)o2)SC1=S (stereo not drawn)	.	.	.	6.3µM	.	.
CCC(Sc1nnc(C)n2c1cc1sccc12)C(=O)Nc1ccccc1F (stereo not drawn)	/	?	/	?	/	21µM
CC(C)CC(CC(C)C)=NNC(=O)c1ccc2c(c1)OCO2	.	.	.	.	12.6µM	.
Cc1noc(C)c1C(=O)N1CCCN(S(=O)(=O)c2ccccc2)CCC(=O)NCC1	/	/	/	.	/	/
CCOc1ccc(-c2csc3ncnc(Nc4cccc(O)c4)c23)cc1	/	?	/	.	/	?
CCOC(=O)c1c(C)oc2nc(C)nc(NCc3ccccc3Cl)c12	/	16µM	/	.	/	?
NC(N)=N/N=C/c1ccc(OCc2ccccc2Cl)cc1	?	14.6µM	.	?	?	13µM
CCCN1CNC(=S)N(c2cc(C)ccc2C)C1	11µM	.	.	?	13µM	.
CCCOC(=O)c1nn(-c2ccccc2)c(=O)c2ccccc12	/	/	/	.	/	/
CCN(CC)CCNc1ccc(C)c2sc3ccc(O)cc3c(=O)c12	/	0.16µM	/	?	/	0.15µM
CC(=O)NC1(C)CCCN(Cc2ccc(Oc3ccccc3)cc2)C1 (stereo not drawn)	/	/	/	.	/	/
CCOc1ccccc1Nc1nc2ccc(C)cc2n2cnnc12	.	?	.	.	.	.
Cc1cccc(NC(=O)c2ccc3c(c2)C(=O)N(c2ccccc2C)C3=O)n1	/	.	.	.	/	.
CCNC(=O)c1cc2c(c(-c3cccc(-c4cccc(C(=O)N(C)C)c4)c3)n1)[C@@H](CCO)N(S(=O)C(C)(C)C)C2 (stereo partly drawn)	/	?	/	?	/	21µM
COc1ccccc1Cc1nnc(NC(=O)c2c(OC)cccc2OC)s1	/	/	/	.	/	/
COC1C(=O)N(C2CCN(C(=O)c3sc(C)nc3C)CC2)C12CCOCC2 (stereo not drawn)	/	/	/	.	/	/
Cc1ccc2cc(C#N)c(N3CCCN(C(=S)NCCCN(C)C)CC3)nc2c1	.	16µM	.	?	.	15µM
CC(c1n[nH]c(=S)n1-c1ccc(F)cc1)N1CCCCC1 (stereo not drawn)	?	.	.	?	12.6µM	.
COc1ccc(N2CCN(Cc3cc(=O)oc4cc5c(cc34)CCCC5)CC2)cc1	.	20.6µM	.	.	?	13µM
O=C(CCS(=O)(=O)C1CCCC1)NCC(O)c1cccc(Cl)c1 (stereo not drawn)	/	/	/	.	/	/
COc1ccc(CN(C(=O)Cc2cccs2)C(C(=O)NC2CCCC2)c2ccncc2)cc1 (stereo not drawn)	.	?	.	?	.	?
Cc1cc(OCC(=O)NC(C)C)c2c(C)c(C)c(=O)oc2c1	/	/	/	.	/	/
SMILES	VP16 counter	DT40 TDP1 CPT	ELG1 DNA repair	12-LOX inh	RORgamma inh	TDP1 cell noCPT
COc1ccc(Br)cc1CNC(=O)Cn1c(=O)c2cccn2c2ccc(F)cc21	/	4.6µM	/	?	/	13µM
O=C([C@@H]1C[C@H](F)CN1C(=O)c1cccc(F)c1)N1CCCCC1	/	/	/	.	/	/
COc1ccc(N(C)C(=O)c2cc3c(s2)-c2c(C)cccc2OC3)c(OC)c1	.	?	23µM	.	.	21µM
Cc1ccc(Cn2c(CN3CCC(C(=O)NCCc4ccccc4)CC3)cc3ccccc32)cc1	/	23µM	/	.	/	16µM
CSc1ccccc1NC(=O)CSc1cc(C)c2ccccc2n1	/	/	/	.	/	/
COc1cccc(-c2cc(C(=O)Nc3ccncc3)c3ccccc3n2)c1	.	?	.	.	.	16.4µM
C=C1SC(Nc2c(C)cc(C)cc2C)=NC12CCCCC2	0.63µM	?	23µM	?	?	18µM
COc1cc(NC(=O)c2ccc([N+](=O)[O-])o2)ccc1NC(=O)c1cccs1	.	2.3µM	.	.	?	3.7µM
CCN(CC)S(=O)(=O)c1ccc(N2CCCCC2)c(NC(=O)/C=C/c2ccc(OC)c(OC)c2)c1	.	?	?	.	.	?
CCOc1ccc2oc(=O)cc(CN3CCN(c4cc(C)ccc4C)CC3)c2c1	/	14.6µM	/	.	/	16.4µM
